Screening data deposited in PubChem BioAssay by The Scripps Research Institute Molecular Screening Center.
This excerpt belongs to a sample that is enriched for hits.
TTR transcr act: TTR transcription activation, primary screen | SH-SY5Y TTR promoter Gaussia luciferase, luminescence; 100% = recombinant luciferase protein wells | activation, % at 16.7 µM | 92,000 compounds, 1.3% hits;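 active = activation above the mean of all tested compounds plus 3 SD, cut at about 9.5% in these data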;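 note: cells exposed to compounds for one day before reading; 0% = median of all test compound wells on the plate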
HuH7 TTR inh: decreases TTR transcription in HuH7 cells in activator counter-screen; shares compounds with TTR transcr act; HuH7 TTR promoter-Gaussia luciferase reporter, luminescence; inhibition, % at 16.7 µM; 1,100 compounds, 4% hits;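 active = average inhibition above the solvent-only control wells' mean plus 3 SD, cut at about 15% in these data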;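 note: 0% = cells with DMSO only and 100% = cells with inhibitor control FD; inhibitors lower well luminescence so higher value means more inhibition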
TTR act confirm: human TTR transcription activation, confirmation; activation, % at 16.7 µM; SHSY5Y TTR promoter Gaussia luciferase, luminescence; 100% = purified Lucia enzyme wells, no cells; shares compounds with TTR transcr act; 1,100 tested, under 10 active; AID 1117280;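 active = mean activation above a set limit taken from the earlier primary screen, cut at about 11% in these data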;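 note: 0% = DMSO-treated cells and 100% = recombinant Lucia luciferase without cells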
The depositor's hits bear a star.

SMILES	TTR transcr act	others
CCOC(=O)[C@]12CCC=C1N(Cc1ccc(Cl)cc1Cl)C(=O)[C@H](CC(=O)NCc1ccc(OC)c(OC)c1)C2	-3
COc1ccc(NC(=O)C(OC(=O)CNC(=O)c2ccccc2)c2ccccc2)cc1F (centres undefined)	0
CN(C)CCCn1c(SCC(=O)Nc2nccs2)nnc1-c1ccncc1	7
COc1ccc2c(c1C(=O)/C=C/c1ccccc1)OC(C)(C)C=C2	0
CC(C)c1ccc(NC2CCCN(C(=O)CCN3CCCCC3=O)C2)cc1 (centres undefined)	0
Clc1ccccc1-c1nc(-c2ccncc2)no1	-1
O=c1[nH]n(-c2ccc(Cl)cc2)c2ncccc12	14*	HuH7 TTR inh=0;TTR act confirm=-1
NC(=O)CCC(C(=O)O)N1C(=O)C2C3CCC(C3)C2C1=O (centres undefined)	0
COc1ccc(Cc2nc3ccc(C(=O)NCc4cc(C)no4)cc3o2)cc1OC	9.9*	HuH7 TTR inh=1;TTR act confirm=0
O=C(c1cc2nc(-c3ccccc3)cc(C(F)(F)F)n2n1)N1CCCC1	-1
CN1CCN(c2ccc(C(=O)c3ccc(Br)cc3)cc2[N+](=O)[O-])CC1	2
Cc1ccc(C(=O)O/N=C2\CCCc3ccccc32)cc1	23*	HuH7 TTR inh=-2;TTR act confirm=0
COC(=O)[C@]12C[C@H](CC(=O)N3CCN(C(=O)C4CC4)CC3)C(=O)N(Cc3ccccc3)C1=C[C@H](COCc1ccccc1)O[C@@H]2C	0
CNC(=O)C[C@@H]1CC[C@@H]2[C@H](COc3ccc(NC(=O)c4cccc(F)c4)cc3C(=O)N2C)O1	3
Cc1nc(N)ncc1CCC1OCCO1	12*	HuH7 TTR inh=-10;TTR act confirm=0
COc1cc(O)c(C(CC(=O)N2CCC(C)CC2)c2ccc3c(c2)OCO3)c(OC)c1 (centres undefined)	-2
O=S(=O)(Nc1ccccn1)c1ccc(Br)cc1	2
COc1ccc(NC(=O)CC2C(=O)NCCN2C(=O)Nc2ccc(C(F)(F)F)cc2)cc1 (centres undefined)	0
COC(=O)[C@@]12CCCCC3=C1N(CCC3)C(=O)[C@H]2CC(=O)N1CCOCC1	-1
COc1ccc2nc3c(c(-c4ccccc4)c2c1)CCC3	-4
CCc1nc2ccc(C(=O)Nc3cccc(NS(C)(=O)=O)c3)cn2c1N(CC)Cc1cccc(Br)c1	0
c1ccc(CNc2ncnc3c2cnn3-c2ccccc2)cc1	1
O=C(OCC(=O)N1CCCC1=O)c1cc(Cl)ccc1O	-1
O=C(N/N=C/c1cccnc1)c1ccc2c(c1)OCCO2	18*	HuH7 TTR inh=2;TTR act confirm=0
CCOC(=O)Cn1c(=O)oc2cc(S(=O)(=O)N3CCN(c4ccccn4)CC3)ccc21	-1
SMILES	TTR transcr act	others
O=C(N1CCCC1)n1ncc(-c2ccc(-c3ccccc3)cc2)n1	-1
O=C(CCSc1ccccc1)NCC1CCCO1 (centres undefined)	15*	HuH7 TTR inh=-5;TTR act confirm=0
Cc1c(C2(O)CCCCC2)[nH]c2cnccc12	1
CCCc1nc2sc3ccccc3c(=O)c2c(=O)n1Cc1ccccc1	-1
CCOC(=O)CC1(NC(=O)C2CCC(=O)N(CCc3ccccc3)C2)CCCCC1 (centres undefined)	14*	HuH7 TTR inh=-12;TTR act confirm=1
Cc1cc(C)n2nc(C(=O)OCC(=O)Nc3ccc4c(c3)OC(F)(F)O4)nc2n1	-1
CCSc1nc2ccccc2n1S(=O)(=O)c1ccccc1	30*	HuH7 TTR inh=4;TTR act confirm=0
CCc1ccc(-n2nc3ccc(NC(=O)c4ccc5c(c4)OCO5)cc3n2)cc1	14*	HuH7 TTR inh=-2;TTR act confirm=0
CCOC(=O)C1CCN(S(=O)(=O)c2ccc3[nH]c(=O)oc3c2)CC1	1
CCCCC(=O)N(C)c1c(CC)nc2c(OCc3cccc(Cl)c3)cccn12	-1
CCC[C@H]1[C@@H](NC(=O)/C=C/c2ccccc2)CC[C@@]23CCCN2C(=O)CCC[C@@H]13	1
CN(CC(=O)N1CCCCC1)S(=O)(=O)c1ccc(Cl)cc1	-1
NC(=O)c1nc(-c2ccccc2)c(-c2ccccc2)[nH]c1=O	-2
COc1ccc(CCN(C)C2CCCN(C(=O)CCC(F)(F)F)C2)cc1OC (centres undefined)	0
Cc1cccc(OCC(=O)OCC(=O)c2c(N)n(C)c(=O)n(C)c2=O)c1C	0
COC(=O)c1ccc(Cn2ccc3ccc(-c4ccc5ccn(C(=O)c6ccccc6OC)c5c4)cc32)cc1	2
N#Cc1cccc(NC(=O)CC2CCCC2)c1	-1
O=C(Nc1cc(Cl)ccc1N1CCOCC1)c1ccc2c(c1)OCCO2	0
Cc1ccccc1C(=O)c1ccccc1C(=O)c1ccccc1	6
Cc1cccc(C(=O)NCCc2n[nH]c(=S)n2C)c1	0
C=CCC[C@@H](Cc1ccc(F)cc1)C(=O)OC[C@H](Cc1c[nH]c2ccccc12)NC(=O)[C@@H](CC=C)CC(=O)N[C@H](CO)Cc1ccccc1	-4
Cc1cc(C)nc(NS(=O)(=O)c2ccc(NC(=O)C3CC(=O)N(c4ccccc4)C3)cc2)n1 (centres undefined)	-1
Cc1cccc(N2CCN(C(=S)NC3CCCCC3)CC2)c1C	12*	HuH7 TTR inh=12;TTR act confirm=1
COC(=O)c1ccc(-c2nc(-c3cccs3)no2)cc1	13*	HuH7 TTR inh=11;TTR act confirm=-1
CC1(c2nnnn2Cc2ccccc2)CCC(=O)N1CC(F)(F)F (centres undefined)	-1
SMILES	TTR transcr act	others
COc1cccc(C2CC(=O)Nc3cc(OC)c(OC)cc32)c1 (centres undefined)	0
COc1ccc(CN2C3=NC(c4ccccc4)CC(=O)N3/C(=C\c3ccccc3)C2c2ccccc2)c(OC)c1 (centres undefined)	-1
O=C1CCC2(CCC(c3ccccc3)CC2)N1CC[C@@H](O)c1ccccc1 (some centres undefined)	-1
COc1ccc(C)cc1NC(=O)C(=O)NNC(=O)COc1ccc(Cl)cc1	2
COC(=O)c1cccc(Cn2ccc3ccc(-c4ccc5ccn(C(=O)c6ccccc6OC)c5c4)cc32)c1	3
O=S(=O)(N[C@@H]1CCCC[C@H]1N1CCOCC1)c1ccc(Cl)cc1	0
Cc1c(OCC(=O)C(C)(C)C)ccc2c3c(c(=O)oc12)CCCC3	-2
O=C(OCC#CCSc1nnc(-c2cccc3ccccc23)o1)C1CCCC1	2
O=C1CC(NNc2ccccc2)C(=O)N1c1ccccc1 (centres undefined)	11*	HuH7 TTR inh=2;TTR act confirm=-1
CCCCCCCCN1C(=O)[C@@H](CC(=O)N2CCC(c3ccccc3)CC2)C[C@@]2(C(=O)OC)C1=C[C@H](C(C)C)O[C@@H]2C1CC1	4
COC(=O)[C@]12C[C@H](CC(=O)NCC34CC5CC(CC(C5)C3)C4)C(=O)N(Cc3ccco3)C1=C[C@H](C(C)C)O[C@@H]2C1CC1	-2
CCCCCCCCN1C(=O)[C@H](CC(=O)N2CCC(c3ccccc3)CC2)C[C@@]2(C(=O)OC)CC(C)(C)CC=C12	1
CCCCOc1ccc(Cc2c(O)nc(SC)[nH]c2=O)cc1	9.9*	HuH7 TTR inh=-22;TTR act confirm=1
C[C@@H]1CN([C@H](C)CO)C(=O)c2cc(NC(=O)Cc3cn(C)c4ccccc34)ccc2O[C@H]1CN(C)C(=O)Nc1ccc2c(c1)OCO2	-4
CNc1ccc(/C=C(\C#N)C(=O)Nc2ccccn2)cc1[N+](=O)[O-]	23*	HuH7 TTR inh=-12;TTR act confirm=0
O=[N+]([O-])c1ccc2c(c1)-c1ccccc1C2O (centres undefined)	3
COc1ccc(C2=Nn3c(nnc3-c3ccccc3F)SC2)cc1OCC1CC1	-7
CCS(=O)(=O)Nc1cccc(C2=NN(S(=O)(=O)CC)C(c3cccs3)C2)c1 (centres undefined)	1
C[C@H]1CN([C@@H](C)CO)C(=O)c2cc(Br)cnc2O[C@@H]1CN(C)C(=O)Nc1ccc(C(F)(F)F)cc1	-1
COC(=O)[C@]12C[C@H](CC(=O)NCC3CCCCC3)C(=O)N(Cc3ccc(Cl)cc3Cl)C1=C[C@H](C(C)(C)C)O[C@@H]2C	0
COc1cccc(NC(=O)Nc2c(-c3ccc(F)cc3)nc3ncccn23)c1	1
CCOC(=O)CCCC(=O)N1CCOCCOCCN(C(=O)CCCC(=O)OCC)CCOCCOCC1	-1
COC(=O)CSc1nc2cc3c(cc2cc1C)OCO3	0
